# Results filed as inconclusive are left out. Unmarked numbers belong to inactive results. Active and inactive are the calls of the source. Calls come from the whole dose curve; as a rule, active = well fitted inhibition curve with a large enough effect in the repeat runs; inconclusive = weak or mixed curves; inactive = no such curve, though single readings can be large or run the other way.
# Target: Estrogen receptor (Homo sapiens) (UniProt P03372)
# Experiment: qHTS assay to identify small molecule antagonists of the estrogen receptor alpha (ER-alpha) signaling pathway using the BG1 cell line in the presence of 0.1 nM 17-beta-estradiol (AID 1259244); note: nearly all actives have a fitted effect of over 50% in size
# Details: VM7Luc4E2 (BG1) ERE-luciferase, antagonist mode, 0.1 nM E2, 22 h; series mostly up to 92.4 µM; activity change, negative = inhibition: at the top concentration
# Excerpt: National Center for Advancing Translational Sciences [NCATS]
# NIH Chemical Genomics Center [NCGC]
# U.S. Environmental Protection Agency [EPA]
# National Institutes of Environmental Health Sciences [NIEHS]
# National Toxicology Program [NTP]
# U.S. Food and Drug Administration [FDA]
# Estrogen receptor (ER), a member of the nuclear hormone receptor plays an important role in development, metabolic homeostasis and reproduction. Two subtypes of ER, ER-alpha and ER-beta, have similar expression patterns with some uniqueness in both types. Endocrine disrupting chemicals (EDCs) and their interactions with steroid hormone receptors like ER causes disruption of normal endocrine function. Therefore, it is important to understand the effect of environmental chemicals in ER signaling pathway. For identifying ER antagonists, VM7Luc4E2 cell line was used to screen against Tox21 compound libraries.
# VM7Luc4E2 cell line (provided by Denison MS, University of California) endogenously express full-length ER-alpha and is stably transfected with a plasmid containing four estrogen responsive elements (ERE) upstream of a luciferase reporter gene. The current screening for identification of ER-alpha inhibitors against Tox21 compound libraries used lower concentration (0.1 nM) of 17beta-Estradiol as a stimulator.
# Tox21 Assay Protocol Summary:
# VM7Luc4E2 cells were cultured in phenol red free assay medium containing 10% charcoal stripped FBS for 5 days prior to the assay. The cells were dispensed at 4,000 cells/well in 4 uL of assay medium into white wall/solid-bottom 1536-well plates (Corning Life Sciences, Corning, NY) using a Multidrop Combi (ThermoFisher Scientific, Waltham, MA) dispenser. After the assay plates were incubated at 37C and 5% CO2 for 24 hr, 23 nL of compounds dissolved in DMSO, positive controls or DMSO only was transferred to the assay plates by a Pintool station (Kalypsys, San Diego, CA). The transfer of compounds was followed by the addition of 1 uL of 0.1 nM (final concentration) agonist (17beta-Estradiol)/assay medium using a Flying Reagent Dispenser (FRD, Aurora Discovery, San Diego, CA). The plates were incubated at 37C and 5% CO2 for 22 hr. For luciferase reporter gene assay, 4 uL of ONE-Glo reagent (Promega Corporation, Madison, WI) was added to each well using the FRD and after 30 min incubation at room temperature luminescence intensity was measured using ViewLux plate reader (PerkinElmer, Shelton, CT).
# % is set by controls: 0 for no effect and ±100 for the full control effect; potency is the fitted concentration of half-maximal effect.
# Chain of Estrogen receptor (Homo sapiens) (P03372 whole entry, looked up): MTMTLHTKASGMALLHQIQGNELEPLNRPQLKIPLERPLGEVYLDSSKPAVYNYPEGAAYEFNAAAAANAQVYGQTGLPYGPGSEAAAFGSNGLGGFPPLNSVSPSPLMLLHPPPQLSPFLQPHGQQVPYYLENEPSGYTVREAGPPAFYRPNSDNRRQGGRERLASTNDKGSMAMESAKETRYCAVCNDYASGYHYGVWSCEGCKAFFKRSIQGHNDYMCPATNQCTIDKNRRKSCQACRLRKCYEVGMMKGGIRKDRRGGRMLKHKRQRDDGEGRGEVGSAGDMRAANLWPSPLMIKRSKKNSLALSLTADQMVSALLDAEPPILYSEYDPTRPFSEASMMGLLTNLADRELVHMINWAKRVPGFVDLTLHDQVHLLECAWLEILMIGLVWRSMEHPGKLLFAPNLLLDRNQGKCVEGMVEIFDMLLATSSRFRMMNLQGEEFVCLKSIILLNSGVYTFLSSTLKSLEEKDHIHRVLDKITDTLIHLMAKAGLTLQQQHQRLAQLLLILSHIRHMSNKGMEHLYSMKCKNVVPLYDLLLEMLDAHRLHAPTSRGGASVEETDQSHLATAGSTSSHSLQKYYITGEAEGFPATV
Compound,"activity change, negative = inhibition",Potency
O=C(O)Cn1c(C(=O)Nc2nc(-c3ccccc3Cl)cs2)cc2ccccc21,-1.37% [at 42.5 µM],–
CCN(CC)CCc1nc(-c2ccccc2)no1,12.2% [at 42.5 µM],–
CCOC(=O)CC(C)C,0.887%,–
Cn1sccc1=O,-2.46%,–
O=C(NN1CCCC1)NS(=O)(=O)c1ccc(Cl)cc1,3.29% [at 42.5 µM],–
Cc1ccc(C(C)c2ccc(C)c(C)c2)cc1C,-2.15%,–
CCCCCCCCCO,0.574%,–
CC(C)CC=O,0%,–
CC(=O)O[C@@H]1C(=O)O[C@@H]2[C@H]1OC(=O)[C@@H]2OC(C)=O,3.09% [at 42.5 µM],–
C=CC(=O)OCC(C)OCC(C)OCC(C)OC(=O)C=C (stereo not given),4.41%,–
C=Cc1c(C)c2cc3[nH]c(cc4nc(cc5nc(cc1[nH]2)C(C)=C5CCC(=O)O)C(CCC(=O)O)=C4C)c(C)c3C=C,2.7% [at 42.5 µM],–
CC[C@@H]1C[C@H](N(Cc2cc(C(F)(F)F)cc(C(F)(F)F)c2)C(C)=O)c2cc(C(F)(F)F)ccc2N1C(=O)OC(C)C,2.86%,–
CCCCCCCCN(C)C,2.09%,–
CC(=O)O[C@H]1C[C@@H]2CC[C@@H]3[C@H](CC[C@@]4(C)[C@H]3C[C@H]([N+]3(C)CCCCC3)[C@@H]4OC(C)=O)[C@@]2(C)C[C@@H]1N1CCCCC1,0.752% [at 42.5 µM],–
CNCC[C@@H](Oc1ccccc1C)c1ccccc1,-0.462% [at 42.5 µM],–
CCC(C)N(C)C(=O)c1cc2ccccc2c(-c2ccccc2Cl)n1 (stereo not given),-12.5% [at 42.5 µM],–
NCCCOCCOCCOCCCN,2.1%,–
C1CCC2OC2C1 (stereo not given),15.4%,–
C=C(C)C(=O)OCCOc1ccccc1,8.3%,–
NC(N)=NN=C(/C=C/c1ccc([N+](=O)[O-])o1)/C=C/c1ccc([N+](=O)[O-])o1,-107% [at 42.5 µM],–

Compound,"activity change, negative = inhibition",Potency
CC(=O)N(O)CCCCCNC(=O)CCC(=O)N(O)CCCCCNC(=O)CCC(=O)N(O)CCCCCN,-5.27% [at 42.5 µM],–
O=C(CCN1CCN2CCCC2C1)N1c2ccccc2Sc2ccc(Cl)cc21 (stereo not given),3.86% [at 19 µM],–
CN(c1nccc(=O)[nH]1)C1CCN(c2nc3ccccc3n2Cc2ccc(F)cc2)CC1,-16.3% [at 42.5 µM],–
CN(C)CC[C@@H](c1ccc(Br)cc1)c1ccccn1,-2.79% [at 42.5 µM],–
CCCCCCCCCC=O,0.402%,–
CC(C)(Oc1ccc(Cl)cc1)C(=O)OCCCOC(=O)C(C)(C)Oc1ccc(Cl)cc1,-1.97% [at 42.5 µM],–
N[C@H]1C(O)O[C@H](CO)[C@H](O)[C@@H]1O (stereo not given in full),1.1%,–
O=C(Cl)c1c(Cl)cccc1Cl,-8.25%,–
CCCCCCCCCC(=O)OCC,5.75%,–
O=[N+]([O-])c1cc[n+]([O-])cc1,–,54.5 µM (active)
COc1ccc(C(C)=O)cc1,1.78%,–
N=C(N=C(N)N)N1CCOCC1,-0.874% [at 42.5 µM],–
O=[N+]([O-])c1cccc(Cl)c1Cl,8.01%,–
CC(C)(C)C1CCCCC1O (stereo not given),13.1%,–
CCCCC(CC)COCCCN (stereo not given),-6.96%,–
COCCO,4.74%,–
O=c1c2ccccc2nnn1CCl,13.3%,–
Cc1cccc(C(C)(C)C)c1O,8.24%,–
Nc1cnn([C@@H]2O[C@H](CO)[C@@H](O)[C@H]2O)c(=O)n1,1.81%,–
Oc1ccc2c(c1)OCO2,-12.1%,–

# — PubChem BioAssay (Tox21)
